We go through 40 molecules from PubChem BioAssay (Tox21).

Results filed as inconclusive are left out. A number with no mark means an inactive call. The source made the active and inactive calls. Calls follow the shape of the full dose curve.
% is scaled to controls: 0 for no effect and ±100 for the full control effect.

A short description of the experiment: qHTS assay to identify small molecule agonists of the progesterone receptor (PR) signaling pathway - cell viability counter screen (AID 1346799). Also: nearly all actives have a fitted effect of over 45% in size. Particulars: PR-UAS-bla HEK293T viability, CellTiter-Glo luminescence, 16 h; series mostly up to 92.4 µM; activity change, negative = cytotoxicity: at the top concentration. The source says:
National Center for Advancing Translational Sciences [NCATS]
NIH Chemical Genomics Center [NCGC]
U.S. Environmental Protection Agency [EPA]
National Institutes of Environmental Health Sciences [NIEHS]
National Toxicology Program [NTP]
U.S. Food and Drug Administration [FDA]
Progesterone receptor (PR), a nuclear hormone receptor, plays an important role in development, metabolic homeostasis and reproduction. It is activated by the steroid hormone progesterone. Endocrine disrupting chemicals (EDCs) and their interactions with steroid hormone receptors like PR causes disruption of normal endocrine function. To identify the compounds that stimulate PR signaling, a PR-UAS-bla GripTite cell line i.e. PR-UAS-bla HEK293T (Invitrogen, Carlsbad, CA, USA) containing a beta-lactamase reporter gene under the control of an UAS response element was used to screen Tox21 10K compound library. The cytotoxicity of the Tox21 compound library against the PR-bla cell line was tested in parallel by measuring the cell viability using CellTiter-Glo assay in the same wells.
Tox21 Assay Protocol Summary:
PR-UAS-bla HEK293T cells were dispensed at 3,000 cells/5 uL of assay medium containing 2% charcoal stripped FBS per well into black wall/clear-bottom 1536-well plates using a Multidrop Combi (ThermoFisher Scientific, Waltham, MA) dispenser. After the assay plates were incubated at a 37C and 5% CO2 for 6 hr, 23 nL of compounds dissolved in DMSO, positive controls or DMSO only was transferred to the assay plate by a Pintool station (Kalypsys, San Diego, CA). The plates were incubated at 37C and 5% CO2 for 16 hr. Then 1 uL of LiveBLAzer B/G FRET substrate was added using a Flying Reagent Dispenser (FRD, Aurora Discovery, San Diego, CA), the plates were incubated at room temperature for 2 hours, and fluorescence intensity was measured by an Envision plate reader (PerkinElmer, Shelton, CT). For cell viability readout that measures cytotoxicity, 4 uL/well of CellTiter-Glo reagent was added into the assay plates using a FRD. After 30 min incubation at room temperature, the luminescence intensity in the plates was measured using a ViewLux (PerkinElmer) plate reader.
A general note: Quantitative high-throughput screening tests each substance at several concentrations.
Consider `O=C(O)c1ccc(S(=O)(=O)N(Cl)Cl)cc1`, for which the outcome was inactive.
Regarding `C=CCCCCCCCCC(=O)O`, the “activity change, negative = cytotoxicity” value is 27.7%.
With `CCCCCCC=O`, the outcome was inactive.
For `CC(=O)CCC=C(C)C`, the molecule was called inactive.
Consider `N[C@H](Cc1c[nH]c2ccccc12)C(=O)O`, for which the outcome was inactive.
On to `CCCCCCO`, for which the molecule was classed as inactive.
With `C[C@]12CC[C@@H]3c4ccc(O)cc4CC[C@H]3[C@@H]1C[C@@H](O)[C@@H]2O`, the molecule was classed as inactive.
With `CCOCCOCCOCCO`, the outcome was inactive.
Consider `O=[N+]([O-])c1ccc2nc[nH]c2c1`, for which the outcome was inactive.
`CCCCCCCCCCN`: the “activity change, negative = cytotoxicity” value is -22.7%.
Turning to `CCNc1ccccc1`, the outcome was inactive.
Consider `O=C(O)/C=C/C(=O)O`, for which the molecule was called inactive.
For `O=C(O)c1ccccc1C(=O)O`, the molecule was called inactive.
`CC(C)CCCCCCCOC(=O)CCCCC(=O)OCCCCCCCC(C)C`: the molecule was called inactive.
For `C=C(C)C(=O)OCC(C)C`, the “activity change, negative = cytotoxicity” value was -13.9%.
Regarding `NCCCCCCN`, the call was inactive.
Still for that read-out and setting: as for `CC(CCl)OP(=O)(OC(C)CCl)OC(C)CCl` (stereo not given), the entry is “inactive”.
Regarding `CN(C)c1ccc(O)c2c1C[C@H]1C[C@H]3[C@H](N(C)C)C(=O)C(C(N)=O)=C(O)[C@@]3(O)C(=O)C1=C2O`, the “activity change, negative = cytotoxicity” value is -26.6% [at 42.5 µM].
With `CCOCC(=O)O`, the molecule was called inactive.
`O=C(OCC1CCC2OC2C1)C1CCC2OC2C1` (stereo not given): the outcome was inactive.
As to `CCCCCCCCCCO`, the “activity change, negative = cytotoxicity” value is -4.97%.
For the molecule `CCCCCCCCCCCCCCCC(=O)OC(C)C`, the “activity change, negative = cytotoxicity” value is 0% [at 42.5 µM].
Take `C[Si]1(C)O[Si](C)(C)O[Si](C)(C)O[Si](C)(C)O1`: the call was inactive.
On to `C=CC(=O)OCCC(=O)O`, for which the “activity change, negative = cytotoxicity” value is -2.57%.
With `CC(=O)OCc1ccco1`, the call was inactive.
`CC(=O)OC1CC(C)OC(C)O1` (stereo not given): the molecule was called inactive.
Regarding `CNC(=S)N(C)C`, the “activity change, negative = cytotoxicity” value was -1.5%.
Consider `NC(=S)NNC(N)=S`, for which the molecule was called inactive.
Take `O=S(=O)(O)c1ccc(N=Nc2c(O)ccc3cc(S(=O)(=O)O)ccc23)cc1`: the molecule was called inactive.
Same read-out and setting: next, `NCCNCCN`: “inactive”.
Take `CN(C)CCOC(=O)COc1ccc(Cl)cc1`: the “activity change, negative = cytotoxicity” value is -0.359% [at 42.5 µM].
For the molecule `Cc1ccc2ncccc2c1`, the molecule was called inactive.
For `CCCCCCCCCCCC(=O)OC`, the “activity change, negative = cytotoxicity” value was 3.55%.
In the case of `CCO[Si](CCC#N)(OCC)OCC`, the molecule was classed as inactive.
On to `c1ccc2c(c1)Cc1ccccc1-2`, for which the molecule was classed as inactive.
On the same count and under the same terms, next, `CCCCCCCO`: “inactive”; `CSc1ccc(Cl)cc1`: “inactive”.
On to `CC(C)c1cccc(C(C)C)c1`, for which the “activity change, negative = cytotoxicity” value was 12.4%.
On to `COCCCN`, for which the molecule was called inactive.
`O=C1C(c2[nH]c3ccccc3c2O)=Nc2ccccc21`: the “activity change, negative = cytotoxicity” value was -1.54% [at 42.5 µM].
